This is a sample that favours compounds with a hit; in the whole collection about 1% have one here.
E-sel TNF inh: blocks E-selectin expression induced by TNF alpha; 120,000 tested, 0.71% active; HUVEC TNFa-induced E-selectin immunofluorescence, high content; inhibition, % at 2 µM;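 active = inhibition above the batch mean plus 3 SD, and confirmed as a hit on visual image review, cut at about 43% in these data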;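 also: 0% = TNF-stimulated DMSO wells and 100% = unstimulated control wells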
cytoskel mod: alters cytoskeleton assembly in HUVEC cells; HUVEC TNFa F-actin phalloidin imaging, high content; inhibition, % at 2 µM; 91,000 tested, 0.18% active; AID 836;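 active = inhibition above the batch mean plus 3 SD and confirmed as a hit by visual image inspection, cut at about 30% in these data, passing the limit was not always enough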
VCAM1 TNFa inh: reduces TNF alpha induced VCAM1 expression in HUVEC; HUVEC TNFa-induced VCAM-1 immunofluorescence, high-content imaging; 95,000 tested, 0.48% active; inhibition, % at 2 µM;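 active = inhibition above the batch mean plus 3 SD, with images confirmed as a hit by eye, cut at about 37% in these data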;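 also: 0% = TNF-stimulated DMSO wells and 100% = unstimulated control wells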
HUVEC tox TNFa: toxic to HUVEC cells under TNF alpha stimulation. HUVEC TNFalpha-stimulated, Hoechst cell count, imaging. cell count reduction, % at 2 µM. 93,000 tested, 0.17% active;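 active = cell count reduction exceeding the screen mean by over 5 SD, scaled to untreated wells per plate, cut at about 78% in these data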;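 also: cells counted after 24 h of TNF alpha exposure following the 1 h pretreatment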
Numbers without * were called inactive; / = no result given.

SMILES	E-sel TNF inh	cytoskel mod	VCAM1 TNFa inh	HUVEC tox TNFa
O=C(c1ccc(S(=O)(=O)c2ccccc2Cl)c([N+](=O)[O-])c1)N1CCCCCC1	-21	/	/	/
Cc1nc(-c2ccc(NC(=O)CC(C)C)cc2)cs1	3	/	/	/
O=[N+]([O-])c1ccccc1CNC(Cc1ccccc1)c1ccccc1 (centres undefined)	3	6	13	-24
CCOC(=O)CCS(=O)(=O)c1nc(-c2ccccc2)cc(C(F)(F)F)n1	48	-17	38	15
Cn1c(NCCN2CCCCC2)cc(=O)n(C)c1=O	81*	/	/	/
O=C(CCl)N1N=C(c2ccco2)CC1c1cccs1 (centres undefined)	70*	/	/	/
CCn1c(SCC(=O)NCC(=O)Nc2ccc(F)cc2)nnc1-c1cccs1	/	-23	-4	-4
Cc1c(NC(=O)c2ccccc2N)cccc1C(=O)O	-3	-4	21	-21
Cc1cccc2c3nc4ccccc4nc3n(CCCN3C(=O)c4ccccc4C3=O)c12	-12	/	/	/
CCCCC(=O)NC(=S)Nc1ccccc1C(=O)Nc1ccccc1	/	-88	93*	90*
COc1cc(NC(C)C(=O)N2CC(C)OC(C)C2)cc(OC)c1 (centres undefined)	9	-2	-6	-5
COc1ccc(CS(=O)(=O)/C(Cl)=C(/Cl)C(=O)Nc2ccc(OC)nc2)cc1	95*	5	42*	14
COc1ccc(-c2nnc(SCC(=O)N3CCOCC3)o2)cc1OC	96*	/	/	/
COc1cccc(-n2nc(C#N)c(Cl)cc2=O)c1	98*	/	/	/
Cc1ccc(COc2ccsc2C(=O)NN)cc1	-11	/	/	/
CCc1cc(C(=O)Nc2ccccc2)cs1	63*	/	/	/
Fc1ccc2[nH]c3c(N4CCN(c5ccccc5)CC4)ncnc3c2c1	-13	/	/	/
CCC(=O)NCCCc1nc2ccccc2n1Cc1ccccc1F	-31	/	/	/
CN1CCN(NS(=O)(=O)c2cccs2)CC1	-11	/	/	/
CCCOC(=O)C1C2C=C[C@]3(CN(CCc4ccccc4)C(=O)[C@H]13)O2 (some centres undefined)	/	6	93*	82*
Cc1ccc2[nH]c3c(c2c1)CN(C(=O)CN1CCN(c2cccc(C)c2C)CC1)CC3	-11	0	-8	-3
O=C(CCc1ccccc1)NCCC1=CCCCC1	75*	/	/	/
COc1ccc(NC(=O)/C(Cl)=C(/Cl)S(=O)Cc2ccccc2)cn1 (centres undefined)	/	8	88*	99*
Cc1nn(-c2cc(C)c3ccccc3n2)c2c1C1C(C2)C1(C)C (centres undefined)	5	-7	60*	12
COc1cc(S(=O)(=O)NC2CCCC2)ccc1Cl	0	-1	9	-24
SMILES	E-sel TNF inh	cytoskel mod	VCAM1 TNFa inh	HUVEC tox TNFa
Cc1cc([N+](=O)[O-])nn1CC(=O)Nc1sc2c(c1C(N)=O)CCCC2	80*	/	/	/
CCOC(=O)c1sc(=N)n(-c2ccc(OC)cc2)c1C	64*	18	4	1
Cc1cc(C)nc(NS(=O)(=O)c2ccc(NC(=S)NC(=O)CC(C)C)cc2)n1	-38	-1	11	-2
CC(/C=N/NC(=O)c1cc(-c2ccc(Cl)cc2)nc2ccccc12)=C\c1ccco1	3	-2	80*	58
N#C/C(=C\Nc1ccccc1SC(F)(F)F)c1nc(-c2ccc(Cl)cc2)cs1	-18	/	/	/
NC(=O)Cc1ccc(C(=O)c2ccc(Cl)cc2)s1	-10	/	/	/
Cc1nc(NC(C)C)c2oc3ccccc3c2n1	/	-161	78*	91*
C=C1C(=O)C=C2CN(C(=O)c3ccccc3)[C@@](Cc3ccc(F)cc3)(C(=O)OC)[C@@H]12	100*	/	/	/
COCCNC(=O)C(c1cccs1)N(Cc1cccs1)C(=O)Cn1nnc2ccccc21 (centres undefined)	9	32*	-10	0
CCCc1sc(N/N=C/c2ccccn2)nc1-c1ccc(Br)cc1	-8	4	94*	-8
S=c1[nH]nc(-c2ccc3c(c2)OCO3)n1-c1ccccc1	-5	/	/	/
CCOc1ccc(-n2cc(C(=O)NCc3ccco3)c3cc(OC)c(OC)cc3c2=O)cc1	/	63*	-4	-16
O=C(CCCCCN1C(=O)c2ccccc2C1=O)Nc1nccs1	7	-4	50*	69
CC(/C=N/NC(=O)CN1CCN(Cc2ccc(Cl)cc2)CC1)=C\c1ccco1	9	/	/	/
O=C(CSc1cn(CCNC(=O)c2ccc3ccccc3c2)c2ccccc12)NCc1ccco1	/	14	16	-16
COc1ccc2[nH]c(=O)c(CN(C(=O)c3ccncc3)C(C)C)cc2c1	4	48*	95*	-77
CCOC(=O)c1cnn(-c2nc(-c3ccc(C)cc3)cs2)c1C(F)(F)F	/	-68	96*	77
Cc1cc(C)cc(NC(=S)NC2CC3CCCC(C2)N3C2CC2)c1 (centres undefined)	100*	/	/	/
CC(=O)NNc1nc2ccccc2s1	/	2	-12	-3
Cc1ccc2cc(C#N)c(N3CCCC3)nc2c1C	100*	1	13	-7
C/C(N)=C(/C#N)C(=O)COC(=O)CC12CC3CC(CC(C3)C1)C2	9	3	22	22
COc1cc(C2Nc3ccc4ncccc4c3C3=C2C(=O)CCC3)cc(OC)c1O (centres undefined)	-6	-6	91*	-18
O=C(/C=C/Nc1ccc(F)cc1F)c1cccs1	-26	/	/	/
C=CCNC(=S)NNC(=O)c1ccc(Br)cc1	63*	/	/	/
CCC(C)Sc1nc(O)cc(=O)[nH]1 (centres undefined)	/	-2	15	78*
SMILES	E-sel TNF inh	cytoskel mod	VCAM1 TNFa inh	HUVEC tox TNFa
CCc1ccc(C(=O)/C=C/c2ccc([N+](=O)[O-])o2)cc1	12	4	49*	-6
CCOc1cc(C(=O)NCCCn2ccnc2)cc(OCC)c1OCC	88*	/	/	/
Cc1nc2ccccc2n1-c1nc(-c2ccco2)cc(C(F)(F)F)n1	100*	/	/	/
CCOC(=O)c1c(C)c(C(=O)O)n(C)c1C	/	76*	-3	-28
CC(C)Oc1ccccc1C1CC(=O)Nc2cc3c(cc21)OCCO3 (centres undefined)	-8	2	86*	46
COc1ccc(S(=O)(=O)N2CCC(O)(c3cccnc3)CC2)cc1OC	-11	/	/	/
CCCC(=O)Nc1ccccc1Sc1ncnc2scc(-c3ccccc3)c12	0	/	/	/
CCC(C)(C)NC(=O)c1ccc(S(=O)(=O)N(C)c2ccccc2OC)cc1	0	-7	-7	5
C=CCn1c(SCC(=O)NCc2ccccc2)nnc1-c1ccccc1O	40*	22	-5	1
CCN1CCN(c2cc3c(nn2)Oc2ccccc2N3C)CC1	-2	/	/	/
Cc1ccc(S(=O)(=O)Nc2ccc(NC(=O)Nc3ccc(F)cc3F)cc2)cc1	82*	/	/	/
COc1ccc(-c2nnc(SCC(=O)N3CCN(c4ccccc4)CC3)o2)cc1OC	-15	/	/	/
O=C(CSc1nc2ccccc2[nH]1)N1CCN(S(=O)(=O)c2ccc(Cl)cc2)CC1	68*	-26	-8	15

Source: PubChem (Columbia University Molecular Screening Center)
